From PubChem BioAssay
USP2a block – inhibitors of human ubiquitin-specific protease USP2a; USP2 core, Ub-CHOP2 coupled fluorogenic reporter, 485/531; Potency, µM (highest dose often 38.3 µM), without a hit: at the highest dose activity change, negative = inhibition, usual class: inhibitors; actives 0.01% (n = 330,000);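 also: potency is read from the fitted curve at half-maximal effect; plate controls were DMSO wells for no effect and full inhibition by NEM control for full effect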
Target sequence (O75604 whole entry, looked up): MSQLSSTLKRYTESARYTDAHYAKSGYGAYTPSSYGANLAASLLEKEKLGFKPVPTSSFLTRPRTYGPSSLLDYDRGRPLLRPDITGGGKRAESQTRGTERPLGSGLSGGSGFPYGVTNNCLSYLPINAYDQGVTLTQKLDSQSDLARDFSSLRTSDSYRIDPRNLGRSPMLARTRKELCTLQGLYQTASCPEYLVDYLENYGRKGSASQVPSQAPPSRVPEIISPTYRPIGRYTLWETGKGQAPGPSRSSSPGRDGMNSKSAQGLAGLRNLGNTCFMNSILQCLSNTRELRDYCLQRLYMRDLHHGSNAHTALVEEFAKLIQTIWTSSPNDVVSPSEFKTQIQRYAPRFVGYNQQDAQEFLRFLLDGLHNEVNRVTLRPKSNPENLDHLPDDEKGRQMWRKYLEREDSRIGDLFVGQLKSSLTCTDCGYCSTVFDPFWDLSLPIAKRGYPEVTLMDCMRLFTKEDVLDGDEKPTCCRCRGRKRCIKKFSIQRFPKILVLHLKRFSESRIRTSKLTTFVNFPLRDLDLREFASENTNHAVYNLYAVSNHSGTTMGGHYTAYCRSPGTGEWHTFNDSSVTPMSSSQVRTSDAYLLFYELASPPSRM
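Cell-free coupled assay: 10nM USP2 core preincubated 30min RT with compound in Tris-HCl pH 8.0/CaCl2/CHAPS buffer, then 25nM Ub-CHOP2 and 25nM reporter substrate; fluorescence (Ex 485/Em 531) read after 60min RT, normalized to NEM inhibition, concentration-response curves fitted.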
D1 potentiator – human D1 dopamine receptor positive modulation. actives 0.036% (n = 360,000). potentiation, % at 10 µM. HEK293 TREx D1 cells, calcium flux, dopamine EC20 potentiation. AID 504651. P21728; in the data active = potentiation above about 30%; also: 0% is about no effect
Eya2 inh – Eya2 (human) phosphatase inhibition. O00167. recombinant Eya2, OMFP fluorescence dephosphorylation (OMFP is methylfluorescein phosphate). Potency, µM (series often up to 76.9 µM), for inactives: at the highest dose activity, negative = inhibition, usual class: inhibitors. actives 0.006% (n = 330,000). AID 488837; also: potency is read from the fitted curve at half-maximal effect; % is scaled to controls: 0 for no effect and ±100 for the full control effect
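Eya2 protein (added as 0.2 uM solution) was preincubated with compound for 10 min at ambient temperature in 50 mM HEPES pH 7.5, 50 mM NaCl, 5 uM MgCl2, 0.05% BSA, 1 mM DTT. OMFP (added at 50 uM) then reacted 10 min; fluorescence read at 485/525 nm.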
GALK inh – blocks human galactokinase activity | P51570 | Purified GALK, Kinase-Glo residual ATP luminescence | Potency, µM (doses to about 57.5 µM), for the others: top-dose activity change, negative = inhibition, hits mostly inhibitors | actives 0.007% (n = 270,000) | AID 1868; also: potency is read from the fitted curve at half-maximal effect; % is scaled to controls: 0 for no effect and ±100 for the full control effect
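Compounds were pin-transferred into ATP buffer (35 uM final), then GALK plus galactose (5 nM, 100 uM final) was added. After 1 h at room temperature, Kinase-Glo Plus was added and luminescence read after 10 min.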
D1 agonist – human D1 receptor agonism; P21728; HEK293 T-REx D1 cells, calcium flux, agonist mode; activation, % at 2 µM; actives 1% (n = 360,000); AID 504660; in the data active = activation above about 30%; also: 0% is about no effect
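Inducible HEK293 T-REx D1 cells, force-coupled to calcium signalling, were plated at 4000 cells/well with tetracycline and held overnight at 30 C. After no-wash calcium dye loading, compound-evoked calcium rise over 180 s flagged agonists.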
D1 antag – human D1 dopamine receptor antagonism. P21728. HEK293 TREx D1 cells, calcium flux, dopamine EC80; stronger effect = lower value. activity change, negative = inhibition, % at 10 µM. actives 3.2% (n = 360,000). AID 504652; in the data active = activity change below about -30%; also: % is scaled to controls: 0 for no effect and ±100 for the full control effect
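Cells carrying a force-coupled, tetracycline-inducible human D1 receptor report calcium flux. Each well gets a 10 s baseline, compound with 180 s monitoring, then an EC80 dopamine stimulus with a second 180 s kinetic read.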
* marks the source's active call; other numbers are inactive results; ? = inconclusive; . = no result given; ! = not confirmed by another sample. Hits are enriched below; roughly 3.9% of the tested compounds scored in any of these assays. Unless noted, calls follow the shape of the dose curve; as a rule, active = well fitted inhibition curve with a large enough effect; inconclusive = small, poorly fitted or top-dose-only effect, or effect the other way; inactive = flat fitted curve, though single readings scatter.

SMILES	USP2a block	D1 potentiator	Eya2 inh	GALK inh	D1 agonist	D1 antag
O=C1/C(=C\c2c(NCCOCCO)nc3ccccn3c2=O)SC(=S)N1Cc1ccco1	3%	-3	17%	0%	138*	7
Cc1ccc(S(=O)(=O)CC(=O)N2CCN(c3ccc([N+](=O)[O-])cc3)CC2)cc1	-7%	.	-12%	.	.	.
CCC(=O)Nc1ccc(-c2nnc3c4ccccc4c(C)nn23)cc1	.	-7	.	.	-1	-39*
OC(CNCCc1ccc(C(F)(F)F)cc1)COc1ccc2ccccc2c1 (stereo not drawn)	-6%	7	-7%	1%	106*	10
COC(=O)C(C)Sc1snnc1-c1ccccc1 (stereo not drawn)	11%	-3	-7%	-2%	5	-6
Cc1cc2c(s1)c1cnn(Cc3ccc(Cl)cc3)c(=O)c1n2C	.	-5	.	.	4	-9
CCCC(=O)n1nc(-c2cccnc2)nc1NCc1ccccc1	3%	-4	-20%	-2%	1	-42*!
CC(C)(C)c1cc(CCC(=O)NNC(=S)NC(=O)c2ccccc2)cc(C(C)(C)C)c1O	3%	18	-6%	0%	133*	-66*
CCOc1ccc(S(=O)(=O)N2CCCCC2)cc1NC(=O)C1COc2ccccc2O1 (stereo not drawn)	1%	-10	9%	.	6	0
CCOC(=O)c1c(C)[nH]c(C)c1S(=O)(=O)N1CCCC(C(=O)N2CCN(c3cccc(C)c3C)CC2)C1 (stereo not drawn)	.	6	.	.	5	2
Cc1ccc(-n2nc3cc(C)c(NC(=O)c4ccc(-c5ccccc5)o4)cc3n2)cc1	.	-3	.	.	5	7
Cc1cccc(N2CCN(CCNC(=O)C3COc4ccccc4C3)CC2)c1C (stereo not drawn)	.	-4	.	.	18	-51*
CCc1ccccc1OCC(=O)Nc1ccc(F)c(S(=O)(=O)N2CCOCC2)c1	5%	-9	-15%	.	9	1
Cc1ccccc1NC(=O)c1ccc(CN2CCC(Cc3ccccc3)CC2)cc1	1%	-19	9%	.	18	-57*
Cc1ccc(NC2=C(Cl)C(=O)OC2OC(=O)c2ccccc2)c(C)c1 (stereo not drawn)	0%	-2	-5%	5%	9	-51*
COc1ccc(NC(=O)NCCN2CCN(c3cccc(Cl)c3)CC2)cc1	1%	-8	11%	1%	22	-61*
COc1ccc(S(=O)(=O)N2CCN(c3ccccc3OC)CC2)cc1-c1noc(C)n1	.	1	.	.	5	-1
N#C/C(=C\c1cccnc1)C(=O)Nc1ccc(Cl)cc1	0%	-3	-8%	-9%	7	-31*
CC1CCCN(CCCOc2ccc(Cl)cc2Br)C1 (stereo not drawn)	-1%	-5	-1%	0%	16	-52*
Cc1ccc(CNC(=O)c2ccc3c(c2)NC(=O)C(CS(=O)(=O)Cc2cccc(C)c2)N3)cc1 (stereo not drawn)	.	-2	.	.	3	11
COc1cc2c(cc1OC)C(COc1ccc(C(C)C)cc1)NCC2 (stereo not drawn)	-5%	-4	1%	4%	41*	-27
CCCCN(C)CCCNC(=O)CN1C(=O)COc2ccc(S(=O)(=O)N3CCC(C)CC3)cc21	.	0	.	.	1	-12
O=C(NCc1ccccc1Cl)C1CCCN1C(=O)NCc1ccccc1 (stereo not drawn)	7%	-3	-2%	1%	1	-44*
O=C(CCn1c(=O)c2cccn2c2cccnc21)Nc1ccccc1C(F)(F)F	.	-5	.	.	-1	11
Cc1noc(C)c1COC(=O)CCc1nc2ccccc2s1	-1%	-1	1%	-2%	2	-32*
SMILES	USP2a block	D1 potentiator	Eya2 inh	GALK inh	D1 agonist	D1 antag
Fc1ccc(CCN2CCN=C2Nc2ccccc2)cc1	-1%	-8	9%	.	35*	-15
CC(=O)C1=C(c2ccc(C)cc2)N(C(C)=O)n2c(nnc2-c2ccccc2)S1	.	-2	.	.	-2	.
COc1ccc(OC)c(CCNC(=O)c2cc3cccc4c3n2CCS4)c1	.	-1	.	.	4	-12
CCc1ccc(N2CCn3c2nc2c3c(=O)n(Cc3c(F)cccc3Cl)c(=O)n2C)cc1	.	-2	.	.	6	-21
COc1ccc(-c2onc(C)c2C)cc1S(=O)(=O)NC1CCCCC1	.	0	.	.	0	21
O=C(Nc1ccc(F)c(F)c1)c1ccc(=O)n(Cc2ccc(F)cc2)c1	.	-4	.	.	15	-21
Nc1ccc(Oc2ccc3nc(-c4ccccc4)c(-c4ccccc4)nc3c2)cc1	5%	3	-3%	-1%	1	2
O=C(Cn1ncc2ccsc2c1=O)N1CCN(c2ccc(F)cc2)CC1	.	-4	.	.	1	-3
O=c1c2cc3c(cc2nc2sc(Nc4ccc(F)c(Cl)c4)nn12)OCO3	.	3	.	.	55*	5
O=C(O)c1ccc(-n2nnnc2SCc2ccccc2)cc1	0%	-5	7%	-2%	2	0
CCOC(=O)CC(=O)CSc1nc2ccsc2c(=O)n1Cc1ccccc1	.	-2	.	.	2	7
CC(C)[C@H](Nc1ccc(S(=O)(=O)N2CCOCC2)cc1[N+](=O)[O-])C(=O)OCC(N)=O	-2%	-7	-11%	-2%	2	-74*
COCCCn1c(=N)c(C(=O)NCC2CCCO2)cc2c(=O)n3cc(C)ccc3nc21 (stereo not drawn)	.	0	.	.	-2	-1
O=S(=O)(Nc1cccc(-c2ccc(N3CCOCC3)nn2)c1)c1ccc(F)c(C(F)(F)F)c1	.	3	.	.	-2	-2
Cc1cc(Nc2ccc(F)cc2)n2c(nc3ccccc32)c1C#N	.	2	.	.	17	-1
Cc1cccc(OCC(=O)NC2CCCCCC2)c1C	-1%	0	-5%	-1%	7	-24
O=C(OCC(=O)C12CC3CC(CC(C3)C1)C2)c1ccc(O)cc1O	-11%	43*	-28%	.	93*	-1
C/C(=N\Nc1ccc([N+](=O)[O-])cc1)c1ccc(O)cc1	2%	-14	-20%	-1%	37*	-27
CC(C)[C@H](NC(=O)c1ccc(Cl)c([N+](=O)[O-])c1)C(=O)NCc1ccc(Cl)cc1Cl	-2%	-4	-2%	2%	5	-39*
COc1ccccc1Cn1ccn(Cc2c(F)cccc2Cl)c(=O)c1=O	.	-1	.	.	1	5
C=CCn1c(=O)/c(=C\c2ccccn2)s/c1=C(/C#N)C(=O)NCC1CCCO1 (stereo not drawn)	1%	-5	-3%	11%	151*	-28
CCN1CCN(Cc2c(O)ccc3oc(C)c(C(=O)Nc4cccc(C(F)(F)F)c4)c23)CC1	.	0	.	.	50*	-23
